{
  "source": "a collection of fitness landscapes (doi:10.1126/science.1257360)",
  "parents": {"B1": {"name": "PhoQ; a variant is named by its letters at X, in order, P23837 (parent)", "chain": "MKKLLRLFFPLSLRVRFLLATAAVVLVLSLAYGMVALIGYSVSFDKTTFRLLRGESNLFYTLAKWENNKLHVELPENIDKQSPTMTLIYDENGQLLWAQRDVPWLMKMIQPDWLKSNGFHEIEADVNDTSLLLSGDHSIQQQLQEVREDDDDAEMTHSVAVNVYPATSRMPKLTIVVVDTIPVELKSSYMVWSWFIYVLSANLLLVIPLLWVAAWWSLRPIEALAKEVRELEEHNRELLNPATTRELTSLVRNLNRLLKSERERYDKYRTTLTDLTHSLKTPLXXLQXXLRSLRSEKMSVSDAEPVMLEQISRISQQIGYYLHRASMRGGTLLSRELHPVAPLLDNLTSALNKVYQRKGVNISLDISPEISFVGEQNDFVEVMGNVLDNACKYCLEFVEISARQTDEHLYIVVEDDGPGIPLSKREVIFDRGQRVDTLRPGQGVGLAVAREITEQYEGKIVAGESMLGGARMEVIFGRQHSAPKDE"}},
  "note": "Over roughly 140,000 sequences, “enrichment ratio after two sorts for PhoP signalling” has its median near 0; the highest 2% begin near 11. What follows is part of a selection rich in the highest values, with near analogues and random picks from the rest.",
  "data": [
    {"variants_of": "B1", "assay": "enrichment ratio after two sorts for PhoP signalling (ratio (wild type AVST 3.29)); higher = more functional", "conditions": "with PhoP (E. coli)", "values": [
      {"variant": "TISC", "enrichment ratio": 15},
      {"variant": "TINL", "enrichment ratio": 9.31},
      {"variant": "TISA", "enrichment ratio": 10.6},
      {"variant": "TIMG", "enrichment ratio": 3.15},
      {"variant": "RISC", "enrichment ratio": "≤ 0.25"},
      {"variant": "RINN", "enrichment ratio": "≤ 0.25"},
      {"variant": "TISS", "enrichment ratio": 11.9},
      {"variant": "TINN", "enrichment ratio": 12.6},
      {"variant": "WISS", "enrichment ratio": "≤ 0.25"},
      {"variant": "PSEG", "enrichment ratio": "≤ 0.25"},
      {"variant": "TIEG", "enrichment ratio": 11.8},
      {"variant": "WISC", "enrichment ratio": "≤ 0.25"},
      {"variant": "WFHG", "enrichment ratio": "≤ 0.25"},
      {"variant": "MFFV", "enrichment ratio": "≤ 0.25"},
      {"variant": "SPGL", "enrichment ratio": "≤ 0.25"},
      {"variant": "VISE", "enrichment ratio": "≤ 0.25"},
      {"variant": "FCRN", "enrichment ratio": "≤ 0.25"},
      {"variant": "TIMV", "enrichment ratio": 1.5},
      {"variant": "TIQH", "enrichment ratio": 12.6},
      {"variant": "WITV", "enrichment ratio": "≤ 0.25"},
      {"variant": "TIDV", "enrichment ratio": "≤ 0.25"},
      {"variant": "TIAN", "enrichment ratio": 19.6},
      {"variant": "RIAN", "enrichment ratio": "≤ 0.25"},
      {"variant": "TIQN", "enrichment ratio": 5.05},
      {"variant": "TIFI", "enrichment ratio": 0.264},
      {"variant": "TIWV", "enrichment ratio": "≤ 0.25"},
      {"variant": "TIKH", "enrichment ratio": "≤ 0.25"},
      {"variant": "TITV", "enrichment ratio": 15.1},
      {"variant": "TIYV", "enrichment ratio": 16.6},
      {"variant": "PPYV", "enrichment ratio": "≤ 0.25"},
      {"variant": "EETS", "enrichment ratio": "≤ 0.25"},
      {"variant": "VSPI", "enrichment ratio": "≤ 0.25"},
      {"variant": "TIGS", "enrichment ratio": 15},
      {"variant": "TIFP", "enrichment ratio": "≤ 0.25"},
      {"variant": "TIQQ", "enrichment ratio": 16.4},
      {"variant": "TIAD", "enrichment ratio": "≤ 0.25"},
      {"variant": "AIAA", "enrichment ratio": 9.24},
      {"variant": "TIAA", "enrichment ratio": 12},
      {"variant": "TIQP", "enrichment ratio": "≤ 0.25"},
      {"variant": "TIFC", "enrichment ratio": "≤ 0.25"},
      {"variant": "TITC", "enrichment ratio": 12.2},
      {"variant": "TINK", "enrichment ratio": 7.27},
      {"variant": "TIFA", "enrichment ratio": "≤ 0.25"},
      {"variant": "TIVK", "enrichment ratio": "≤ 0.25"},
      {"variant": "AMHL", "enrichment ratio": "≤ 0.25"},
      {"variant": "PQHY", "enrichment ratio": "≤ 0.25"},
      {"variant": "EMES", "enrichment ratio": "≤ 0.25"},
      {"variant": "LHSI", "enrichment ratio": "≤ 0.25"},
      {"variant": "LTDV", "enrichment ratio": "≤ 0.25"},
      {"variant": "PMYR", "enrichment ratio": "≤ 0.25"},
      {"variant": "LERK", "enrichment ratio": "≤ 0.25"},
      {"variant": "TIRI", "enrichment ratio": 2.01},
      {"variant": "TIMD", "enrichment ratio": "≤ 0.25"},
      {"variant": "RIEH", "enrichment ratio": "≤ 0.25"},
      {"variant": "TIGR", "enrichment ratio": 5.97},
      {"variant": "TIGD", "enrichment ratio": 11.6},
      {"variant": "TINH", "enrichment ratio": 34.4},
      {"variant": "WIQR", "enrichment ratio": "≤ 0.25"},
      {"variant": "TINT", "enrichment ratio": 4.95},
      {"variant": "TIQR", "enrichment ratio": 16},
      {"variant": "TITH", "enrichment ratio": 1.26},
      {"variant": "TIEH", "enrichment ratio": 27.9},
      {"variant": "TITD", "enrichment ratio": "≤ 0.25"},
      {"variant": "FADQ", "enrichment ratio": "≤ 0.25"},
      {"variant": "MASY", "enrichment ratio": "≤ 0.25"},
      {"variant": "PWSE", "enrichment ratio": "≤ 0.25"},
      {"variant": "ECDR", "enrichment ratio": "≤ 0.25"},
      {"variant": "AKEC", "enrichment ratio": "≤ 0.25"},
      {"variant": "PVAT", "enrichment ratio": "≤ 0.25"},
      {"variant": "GNSV", "enrichment ratio": 8.29},
      {"variant": "GIMV", "enrichment ratio": 2.38},
      {"variant": "MGWR", "enrichment ratio": "≤ 0.25"},
      {"variant": "GGSV", "enrichment ratio": 23.9},
      {"variant": "GISV", "enrichment ratio": 11.2},
      {"variant": "NISV", "enrichment ratio": 3.96},
      {"variant": "TGSV", "enrichment ratio": 17.2},
      {"variant": "MGSK", "enrichment ratio": "≤ 0.25"},
      {"variant": "NGSV", "enrichment ratio": "≤ 0.25"},
      {"variant": "RGSV", "enrichment ratio": "≤ 0.25"},
      {"variant": "MGSV", "enrichment ratio": 15.6},
      {"variant": "YHSV", "enrichment ratio": "≤ 0.25"},
      {"variant": "YIFP", "enrichment ratio": "≤ 0.25"},
      {"variant": "IYDW", "enrichment ratio": "≤ 0.25"},
      {"variant": "LKWY", "enrichment ratio": "≤ 0.25"},
      {"variant": "FTWQ", "enrichment ratio": "≤ 0.25"},
      {"variant": "GEMD", "enrichment ratio": "≤ 0.25"},
      {"variant": "GEMS", "enrichment ratio": 4.64},
      {"variant": "GAMI", "enrichment ratio": 18.9},
      {"variant": "GANW", "enrichment ratio": "≤ 0.25"},
      {"variant": "GAMV", "enrichment ratio": "≤ 0.25"},
      {"variant": "GEMI", "enrichment ratio": 84},
      {"variant": "HTQK", "enrichment ratio": "≤ 0.25"},
      {"variant": "QEKV", "enrichment ratio": "≤ 0.25"},
      {"variant": "MKDS", "enrichment ratio": "≤ 0.25"},
      {"variant": "VMDC", "enrichment ratio": "≤ 0.25"},
      {"variant": "HYLA", "enrichment ratio": "≤ 0.25"},
      {"variant": "NHAI", "enrichment ratio": "≤ 0.25"},
      {"variant": "RGAI", "enrichment ratio": "≤ 0.25"},
      {"variant": "TSAI", "enrichment ratio": 16.9},
      {"variant": "NSAI", "enrichment ratio": 0.375},
      {"variant": "KSAI", "enrichment ratio": "≤ 0.25"},
      {"variant": "SGAI", "enrichment ratio": 12.3},
      {"variant": "CFAI", "enrichment ratio": "≤ 0.25"},
      {"variant": "SGAT", "enrichment ratio": 5.6},
      {"variant": "TGAI", "enrichment ratio": 12.3},
      {"variant": "THAI", "enrichment ratio": 14.8},
      {"variant": "SHAI", "enrichment ratio": "≤ 0.25"},
      {"variant": "SGKR", "enrichment ratio": "≤ 0.25"},
      {"variant": "HRPD", "enrichment ratio": "≤ 0.25"},
      {"variant": "FYDW", "enrichment ratio": "≤ 0.25"},
      {"variant": "TKHK", "enrichment ratio": "≤ 0.25"},
      {"variant": "AFWS", "enrichment ratio": "≤ 0.25"},
      {"variant": "EVSQ", "enrichment ratio": "≤ 0.25"},
      {"variant": "SCCW", "enrichment ratio": 5.25},
      {"variant": "TARR", "enrichment ratio": 0.314},
      {"variant": "PTWW", "enrichment ratio": "≤ 0.25"},
      {"variant": "TDAI", "enrichment ratio": 13.6},
      {"variant": "ADAI", "enrichment ratio": 4.82},
      {"variant": "KDAI", "enrichment ratio": "≤ 0.25"},
      {"variant": "TQFC", "enrichment ratio": 8.5},
      {"variant": "TQTC", "enrichment ratio": 18.9},
      {"variant": "FQTM", "enrichment ratio": "≤ 0.25"},
      {"variant": "TQTA", "enrichment ratio": 5.01},
      {"variant": "GQTM", "enrichment ratio": "≤ 0.25"},
      {"variant": "TQTK", "enrichment ratio": "≤ 0.25"},
      {"variant": "TQSC", "enrichment ratio": 15.3},
      {"variant": "TQTM", "enrichment ratio": 22.5},
      {"variant": "NQSC", "enrichment ratio": "≤ 0.25"},
      {"variant": "FPER", "enrichment ratio": "≤ 0.25"},
      {"variant": "LWDG", "enrichment ratio": "≤ 0.25"},
      {"variant": "AHGV", "enrichment ratio": "≤ 0.25"},
      {"variant": "AGGV", "enrichment ratio": 11.4},
      {"variant": "AIGV", "enrichment ratio": "≤ 0.25"},
      {"variant": "AEGV", "enrichment ratio": 17.5},
      {"variant": "AEHV", "enrichment ratio": "≤ 0.25"},
      {"variant": "AMGV", "enrichment ratio": "≤ 0.25"},
      {"variant": "VYHA", "enrichment ratio": "≤ 0.25"},
      {"variant": "ALVG", "enrichment ratio": 1.71},
      {"variant": "HEES", "enrichment ratio": "≤ 0.25"},
      {"variant": "LAFL", "enrichment ratio": 2.72},
      {"variant": "AFDH", "enrichment ratio": "≤ 0.25"},
      {"variant": "ALVN", "enrichment ratio": 13.7},
      {"variant": "ALNL", "enrichment ratio": 1.07},
      {"variant": "ACIM", "enrichment ratio": 30.7},
      {"variant": "ACTI", "enrichment ratio": 5.16},
      {"variant": "ACVN", "enrichment ratio": 31.5},
      {"variant": "ACTM", "enrichment ratio": 11.9},
      {"variant": "ALQN", "enrichment ratio": "≤ 0.25"},
      {"variant": "ACTC", "enrichment ratio": 4.29},
      {"variant": "ACNL", "enrichment ratio": "≤ 0.25"},
      {"variant": "ACGM", "enrichment ratio": "≤ 0.25"},
      {"variant": "ACWM", "enrichment ratio": "≤ 0.25"},
      {"variant": "ACPN", "enrichment ratio": "≤ 0.25"}
    ]}
  ]
}
